In PubChem BioAssay (NCI):
Compounds without any hit were thinned out: in the full panel of roughly 83,000, 20% have a hit.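 Cell lines were cultured in 96-well plates, exposed to a single compound concentration, and assessed for percent growth 48 hours later.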 The source made the active and inactive calls. How the source made its calls: active means growth percent below 10; inactive means the rest.

Tests used:
Assay in all cases: NCI-60 one-dose screen, 48 h (100 = growth as untreated, 0 = no growth, -100 = all killed)
Conditions in all cases: 10 µM unless noted
SR leukemia = system: SR leukemia
RPMI-8226 leukemia = system: RPMI-8226 leukemia
OVCAR-5 ovarian = system: OVCAR-5 ovarian
OVCAR-4 ovarian = system: OVCAR-4 ovarian
SK-OV-3 ovarian = system: SK-OV-3 ovarian
IGROV1 ovarian = system: IGROV1 ovarian
OVCAR-3 ovarian = system: OVCAR-3 ovarian
HS 578T breast = system: HS 578T breast
NCI/ADR-RES ovarian = system: NCI/ADR-RES ovarian
OVCAR-8 ovarian = system: OVCAR-8 ovarian

Measured: growth

CN1CCN(CCCNc2nccc(-c3c(-c4ccc(F)c(O)c4)nc4sccn34)n2)S1(=O)=O
inactive: SR leukemia 58.1% | RPMI-8226 leukemia 87.4% | OVCAR-5 ovarian 131% | OVCAR-4 ovarian 133% | SK-OV-3 ovarian 91.8% | IGROV1 ovarian 98.5% | OVCAR-3 ovarian 116% | HS 578T breast 97.2% | NCI/ADR-RES ovarian 99.5%

CC(=O)Nc1ccc(S(=O)(=O)NC2CCCCC2)cc1
inactive: SR leukemia 99% | RPMI-8226 leukemia 94.3% | OVCAR-5 ovarian 93.9% | OVCAR-4 ovarian 113% | SK-OV-3 ovarian 97.3% | IGROV1 ovarian 103% | OVCAR-3 ovarian 110% | HS 578T breast 92.7% | NCI/ADR-RES ovarian 99.7%

COC(=O)Nc1ccc(NC(=O)OC)cc1
inactive: SR leukemia 105% | RPMI-8226 leukemia 89.4% | OVCAR-5 ovarian 114% | OVCAR-4 ovarian 112% | SK-OV-3 ovarian 90.9% | IGROV1 ovarian 120% | HS 578T breast 102% | NCI/ADR-RES ovarian 104%

O=C(Nc1nc2ccc(C(=O)N3CCN(c4ccc(Cl)c(Cl)c4)CC3)cc2s1)c1ccc(NCCc2ccccc2)c([N+](=O)[O-])c1
inactive: SR leukemia 98.4% | RPMI-8226 leukemia 85.5% | OVCAR-5 ovarian 91.3% | OVCAR-4 ovarian 87.3% | SK-OV-3 ovarian 107% | IGROV1 ovarian 82% | OVCAR-3 ovarian 111% | HS 578T breast 93.5% | NCI/ADR-RES ovarian 101%

CN1CCCC1=Nc1ccccc1
inactive: SR leukemia 91.9% | RPMI-8226 leukemia 107% | OVCAR-8 ovarian 105% | OVCAR-5 ovarian 118% | IGROV1 ovarian 111% | OVCAR-3 ovarian 128% | HS 578T breast 106% | NCI/ADR-RES ovarian 104%

COc1cc(/C=C2\C(=O)N(Cc3ccc(Cl)cc3)c3ccccc32)cc(OC)c1OC
inactive: OVCAR-5 ovarian 65.9% | OVCAR-4 ovarian 47.7% | SK-OV-3 ovarian 79.3% | NCI/ADR-RES ovarian 21.4%
active: SR leukemia -5.2% | RPMI-8226 leukemia -31.7% | IGROV1 ovarian 9.22% | HS 578T breast -14.3%

C=Cc1cc[n+](CCCCCCCCCCCC)cc1
inactive: SR leukemia 97.2% | RPMI-8226 leukemia 104% | OVCAR-5 ovarian 108% | OVCAR-4 ovarian 133% | SK-OV-3 ovarian 144% | IGROV1 ovarian 104% | OVCAR-3 ovarian 110% | HS 578T breast 108% | NCI/ADR-RES ovarian 106%

CCCCCCC/C=C/[C@H]1O[C@]2(O)C(=O)C=C3C[C@@H](O[C@@H]4O[C@H](CO)[C@@H](O)C(O)[C@@H]4O)C[C@@H]3[C@H]2C=C1C (stereo partly drawn)
inactive: OVCAR-5 ovarian 12% | OVCAR-4 ovarian 29.6% | SK-OV-3 ovarian 57.6% | HS 578T breast 29.1%
active: SR leukemia -26.4% | RPMI-8226 leukemia -23.6% | IGROV1 ovarian -7.08% | OVCAR-3 ovarian -75.4% | NCI/ADR-RES ovarian -6.45%

O=C1Nc2c(ccc(Cl)c2Cl)/C1=C/c1ccc(F)cc1
inactive: SR leukemia 73.9% | RPMI-8226 leukemia 96.5% | OVCAR-5 ovarian 84.4% | OVCAR-4 ovarian 73.8% | SK-OV-3 ovarian 89.7% | IGROV1 ovarian 42.8% | OVCAR-3 ovarian 83.5% | HS 578T breast 73.8% | NCI/ADR-RES ovarian 94%

O=C1C(=O)c2c(nc3ncccn23)-c2ccccc21
active: SR leukemia -14.8% | RPMI-8226 leukemia -25.3% | OVCAR-5 ovarian -88.1% | OVCAR-4 ovarian -96.2% | SK-OV-3 ovarian -97.9% | IGROV1 ovarian -58.5% | OVCAR-3 ovarian -50.2% | HS 578T breast -18.7% | NCI/ADR-RES ovarian -32.8%

CC(c1ccccc1)n1ccnc1CO (stereo not drawn)
inactive: SR leukemia 104% | RPMI-8226 leukemia 95.6% | OVCAR-8 ovarian 112% | OVCAR-5 ovarian 104% | SK-OV-3 ovarian 96.8% | IGROV1 ovarian 94.2% | OVCAR-3 ovarian 115% | HS 578T breast 92.1% | NCI/ADR-RES ovarian 99.8%

O=c1[nH]nc(-c2ccc(Cl)cc2)cc1Cc1cccc([N+](=O)[O-])c1
inactive: RPMI-8226 leukemia 51.6% | OVCAR-5 ovarian 107% | OVCAR-4 ovarian 80% | SK-OV-3 ovarian 88.8% | IGROV1 ovarian 82.4% | OVCAR-3 ovarian 101% | HS 578T breast 49.1% | NCI/ADR-RES ovarian 101%
active: SR leukemia -44.9%

O=C1CCCN1c1cccc2cccnc12
inactive: SR leukemia 101% | RPMI-8226 leukemia 102% | OVCAR-5 ovarian 109% | OVCAR-4 ovarian 110% | SK-OV-3 ovarian 114% | IGROV1 ovarian 107% | OVCAR-3 ovarian 110% | HS 578T breast 97.3% | NCI/ADR-RES ovarian 99.3%

Cc1[nH]n(C(=O)c2ccncc2)c(=O)c1N=Nc1ccc(F)c(Cl)c1
inactive: SR leukemia 76.1% | RPMI-8226 leukemia 87.6% | OVCAR-5 ovarian 114% | OVCAR-4 ovarian 112% | SK-OV-3 ovarian 103% | IGROV1 ovarian 95.3% | OVCAR-3 ovarian 98.3% | HS 578T breast 89.1% | NCI/ADR-RES ovarian 95.6%

C=C(C)[C@@H]1CC[C@]2(C(=O)NCCCN(CCC#N)CCC#N)CC[C@]3(C)[C@H](CC[C@@H]4[C@@]5(C)CCC(=O)C(C)(C)[C@@H]5CC[C@]43C)[C@@H]12
inactive: SR leukemia 108% | RPMI-8226 leukemia 101% | OVCAR-5 ovarian 103% | OVCAR-4 ovarian 92.6% | SK-OV-3 ovarian 93% | IGROV1 ovarian 102% | OVCAR-3 ovarian 107% | HS 578T breast 96.3% | NCI/ADR-RES ovarian 103%

COc1ccc(C(O)c2cc3c(N)c(C(=O)Nc4cccc(OC)c4)sc3nc2C)cc1 (stereo not drawn)
active: SR leukemia 2.51% | RPMI-8226 leukemia 6.06% | OVCAR-3 ovarian 0.638%
inactive: OVCAR-5 ovarian 23% | OVCAR-4 ovarian 36.5% | SK-OV-3 ovarian 19.5% | IGROV1 ovarian 15.4% | HS 578T breast 23.7% | NCI/ADR-RES ovarian 13.7%

O=C(Nc1sc2c(c1C(=O)O)CCCC2)c1cccc(C(F)(F)F)c1
inactive: SR leukemia 115% | RPMI-8226 leukemia 80.9% | OVCAR-5 ovarian 98.5% | OVCAR-4 ovarian 86.2% | SK-OV-3 ovarian 83.8% | IGROV1 ovarian 96.3% | OVCAR-3 ovarian 94.3% | HS 578T breast 98.2% | NCI/ADR-RES ovarian 93.3%

Nc1nc(N)nc(NCc2ccccc2)n1
inactive: SR leukemia 89% | RPMI-8226 leukemia 107% | OVCAR-5 ovarian 103% | OVCAR-4 ovarian 128% | SK-OV-3 ovarian 115% | IGROV1 ovarian 109% | OVCAR-3 ovarian 105% | HS 578T breast 120% | NCI/ADR-RES ovarian 100%

CCCCCCCCCCCCCCCCCCOc1ccccc1N
inactive: SR leukemia 75.4% | RPMI-8226 leukemia 12.1% | OVCAR-5 ovarian 101% | OVCAR-4 ovarian 55% | SK-OV-3 ovarian 74.7% | IGROV1 ovarian 75.1% | OVCAR-3 ovarian 44.9% | HS 578T breast 84.2% | NCI/ADR-RES ovarian 86.9%

NC(=S)N/N=C/c1ccc(OC(=O)COc2cc(Cl)c(Cl)cc2Cl)cn1
inactive: RPMI-8226 leukemia 76.4% | OVCAR-8 ovarian 26.1% | OVCAR-5 ovarian 115% | IGROV1 ovarian 63.8% | OVCAR-3 ovarian 59.2% | HS 578T breast 114% | NCI/ADR-RES ovarian 26.9%
active: SR leukemia 1.38%

O=C(N/N=C/c1ccc(F)cc1)c1ccccc1Nc1cccc(C(F)(F)F)c1
inactive: SR leukemia 24% | RPMI-8226 leukemia 93.1% | OVCAR-5 ovarian 104% | OVCAR-4 ovarian 84.4% | SK-OV-3 ovarian 94.6% | IGROV1 ovarian 103% | OVCAR-3 ovarian 81.3% | HS 578T breast 112% | NCI/ADR-RES ovarian 107%

C/C(=C(/c1ccccc1)c1ccc(OCC(O)CNCCN2CCOCC2)cc1)c1ccccc1 (stereo not drawn)
inactive: RPMI-8226 leukemia 20.4% | OVCAR-5 ovarian 76.2% | OVCAR-4 ovarian 70.3% | SK-OV-3 ovarian 95.4% | IGROV1 ovarian 63.3% | OVCAR-3 ovarian 77.9% | HS 578T breast 70.5% | NCI/ADR-RES ovarian 80.2%
active: SR leukemia 0.691%

O=C1OC(=O)C2C1CC=CC2c1ccccc1 (stereo not drawn)
inactive: SR leukemia 55% | RPMI-8226 leukemia 93.8% | OVCAR-5 ovarian 85.6% | OVCAR-4 ovarian 83.4% | SK-OV-3 ovarian 81.8% | IGROV1 ovarian 84.6% | OVCAR-3 ovarian 104% | HS 578T breast 76.7% | NCI/ADR-RES ovarian 91.1%

O=C1NC(=O)C(=Cc2cn(Cc3ccccn3)c3ccccc23)C(=O)N1
inactive: SR leukemia 93% | RPMI-8226 leukemia 96.1% | OVCAR-4 ovarian 93.4% | SK-OV-3 ovarian 89.8% | IGROV1 ovarian 31.6% | OVCAR-3 ovarian 102% | HS 578T breast 94.7% | NCI/ADR-RES ovarian 100%
active: OVCAR-5 ovarian -50.9%

CCCCN(CCCC)CCc1c(C)cc(C)c(CCN(CCCC)CCCC)c1O
active: RPMI-8226 leukemia 1.92%
inactive: SR leukemia 25.8% | OVCAR-5 ovarian 45.6% | OVCAR-4 ovarian 30.8% | SK-OV-3 ovarian 25.5% | IGROV1 ovarian 32.9% | OVCAR-3 ovarian 14.7% | HS 578T breast 58.3% | NCI/ADR-RES ovarian 75.7%

O=C(CNCCO)Nc1ccc2ncnc(Nc3ccc(OCc4cccc(F)c4)c(Cl)c3)c2c1
inactive: SR leukemia 12.9% | RPMI-8226 leukemia 88.2% | OVCAR-5 ovarian 85.5% | OVCAR-4 ovarian 93.8% | SK-OV-3 ovarian 16.4% | IGROV1 ovarian 33.6% | OVCAR-3 ovarian 72.7% | HS 578T breast 103% | NCI/ADR-RES ovarian 90.1%

COc1cccc2cc(-c3cc4ccccc4[nH]3)/c(=N/C(=S)Nc3ccc(C)cc3)oc12
inactive: SR leukemia 123% | RPMI-8226 leukemia 114% | OVCAR-5 ovarian 89.4% | OVCAR-4 ovarian 34.6% | SK-OV-3 ovarian 64.7% | IGROV1 ovarian 58.2% | OVCAR-3 ovarian 81.2% | HS 578T breast 14.1% | NCI/ADR-RES ovarian 50.8%

O=CNc1cc(Cl)cc(Cl)c1
inactive: SR leukemia 90.3% | RPMI-8226 leukemia 99.1% | OVCAR-5 ovarian 97.5% | OVCAR-4 ovarian 113% | SK-OV-3 ovarian 115% | IGROV1 ovarian 103% | HS 578T breast 111% | NCI/ADR-RES ovarian 108%

CC(=O)c1c(-c2ccc(OC(F)(F)F)cc2)nc2ccccn12
inactive: SR leukemia 116% | RPMI-8226 leukemia 101% | OVCAR-5 ovarian 83.1% | OVCAR-4 ovarian 100% | IGROV1 ovarian 88.8% | OVCAR-3 ovarian 101% | HS 578T breast 102% | NCI/ADR-RES ovarian 95.9%

COC(=O)N[C@H]1CCc2cc(OC)c(OC)c(OC)c2-c2ccc(SC)c(=O)cc21
inactive: OVCAR-4 ovarian 39.8% | SK-OV-3 ovarian 24.6% | IGROV1 ovarian 19.9%
active: SR leukemia 3.05% | OVCAR-8 ovarian 9.33% | OVCAR-5 ovarian 9.44% | OVCAR-3 ovarian -20.6% | HS 578T breast 2.61% | NCI/ADR-RES ovarian -22%

COc1ccc(Cn2nc(-c3ccccc3)c3c2CCc2cnoc2-3)cc1
inactive: SR leukemia 36% | OVCAR-8 ovarian 80.8% | OVCAR-5 ovarian 102% | OVCAR-4 ovarian 72.1% | SK-OV-3 ovarian 83.1% | IGROV1 ovarian 86% | OVCAR-3 ovarian 87.4% | HS 578T breast 90.7% | NCI/ADR-RES ovarian 66.7%
